Screening results (PubChem BioAssay)
The entries come from a sample that favours hits as a whole.
TbPYK inhibitor: blocks Trypanosoma brucei pyruvate kinase | Q57TT1 | TbPYK enzyme, Kinase-Glo Plus ATP luminescence, 45 min | AID 624173 | 410,000 compounds, 0.12% hits | Potency, µM (top dose mostly 76.8 µM), without a hit: top-dose activity, negative = inhibition, most hits filed as inhibitors; further: potency means the concentration at half of the fitted maximal effect; on the % scale 0 is the no-effect control and ±100 the full control effect; nearly all actives have a fitted effect of over 50% in size
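Luminescence from Kinase-Glo Plus, added after a 45-minute room-temperature reaction, served as the end-point read-out. The enzyme and substrate were preincubated with compound before ADP (130 uM final) initiated turnover. Concentration-effect curves came from normalized qHTS data.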
Cycloheximide cs: counter-screen for Shiga toxin inhibitors: cycloheximide protein synthesis inhibition; 300,000 compounds, 12% hits; max response, %; AID 2314; cell reporter, cycloheximide protein synthesis inhibition counterscreen; in the data active means max response mostly above about 13%, no sharp cut-off; inactive means mostly below about 14%; further: read at 38.3 µM for the half of the compounds with a filed dose; 0% is about no effect
LmPK inh: blocks Leishmania mexicana pyruvate kinase activity. purified LmPK, Kinase-Glo ATP luminescence, 1 h. AID 1721. 290,000 compounds, 0.37% hits. Potency, µM (titrated, usually from 57.5 µM), for inactives: top-dose activity change, negative = inhibition, usual class: inhibitors; further: potency means the concentration at half of the fitted maximal effect; on the % scale 0 is the no-effect control and ±100 the full control effect
Target sequence (Q27686 whole entry, looked up): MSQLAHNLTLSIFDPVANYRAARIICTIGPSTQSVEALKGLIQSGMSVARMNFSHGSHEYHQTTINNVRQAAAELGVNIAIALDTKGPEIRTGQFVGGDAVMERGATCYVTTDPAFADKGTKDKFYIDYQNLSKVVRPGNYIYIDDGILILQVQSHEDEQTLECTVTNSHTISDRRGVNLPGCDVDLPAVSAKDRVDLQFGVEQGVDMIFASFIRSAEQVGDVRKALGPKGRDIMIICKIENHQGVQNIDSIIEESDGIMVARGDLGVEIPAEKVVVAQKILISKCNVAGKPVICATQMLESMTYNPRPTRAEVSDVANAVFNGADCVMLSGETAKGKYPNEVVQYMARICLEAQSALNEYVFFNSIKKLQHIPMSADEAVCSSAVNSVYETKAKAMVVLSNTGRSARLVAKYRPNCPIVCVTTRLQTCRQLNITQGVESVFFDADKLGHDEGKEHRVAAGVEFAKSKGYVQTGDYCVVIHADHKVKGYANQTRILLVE
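Screened at intermediate enzyme activity to detect both inhibitors and activators: LmPK at 0.1 nM, with a 0.5 nM enzyme column as activation reference. PEP 0.5 mM, ADP 0.1 mM; ATP detected by luminescence after 1 h.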
NS1 inh: influenza NS1 inhibition. 270,000 compounds, 0.4% hits. Potency, µM (top dose mostly 46.1 µM), for the others: at the top dose activity, positive = more growth; calls by dose curve; further: potency means the concentration at half of the fitted maximal effect; actives are rising curves; nearly all actives have a fitted effect of over 50% in size
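S. cerevisiae expressing influenza A NS1, grown in glucose, washed, then diluted 1:100 into pH 6.0 -URA galactose medium with 23 nl compound. Growth recovery read as OD600; NS1-free strain serves as control.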
Shiga inhibitor: Shiga toxin inhibition. Vero cells, Shiga toxin protein synthesis inhibition reporter. inhibition, % at 38.7 µM. 290,000 compounds, 9.2% hits. AID 2315; in the data active means inhibition mostly above about 28%, no sharp cut-off; inactive means mostly below about 43%; further: 0% is about no effect
SARS PLP yeast: SARS-CoV PLP inhibition in yeast. S. cerevisiae expressing SARS-CoV PLpro, growth rescue. Potency, µM (top dose mostly 32.9 µM), inactives show top-dose activity, positive = growth rescue, most hits filed as activators. 330,000 compounds, 0.19% hits. AID 485353; calls by dose curve; further: potency means the concentration at half of the fitted maximal effect; 0% is about no effect; nearly all actives have a fitted effect of over 55% in size
The depositor's hits bear a star; ? = inconclusive; / = no result given. Unless noted, the call rests on the fitted dose curve; in most records, active means well fitted curve in the direction sought with a large enough effect; inconclusive means small, poorly fitted or top-dose-only effect, or another doubt; inactive means no such curve, though single readings can be large; an effect the other way counts as inactive or inconclusive.

SMILES	TbPYK inhibitor	Cycloheximide cs	LmPK inh	NS1 inh	Shiga inhibitor	SARS PLP yeast
COc1ccc(C2C3=C(CCCC3=O)Nc3ccc4ncccc4c32)cc1OC (configuration not stated)	-1.1%	35.0*	5.8%	/	38.3	-0.5%
COc1ccc(C2=Nn3c(nnc3-c3ccccc3OC)SC2)c(OC)c1	/	-1.3	/	/	-6.7	/
Cc1cc(S(=O)(=O)Nc2cccc(-c3ccc(N4CCOCC4)nn3)c2)c(C)cc1Cl	11.6%	/	/	/	/	/
O=C(/C=C/c1ccccc1Cl)NCc1cccs1	-5.3%	48.3*	-0.4%	0.4%	89.3*	-13.5%
CCc1cccc(OCC(=O)Nc2ccc(S(=O)(=O)Nc3cc(C)nc(C)n3)cc2)c1	-1.2%	/	/	/	/	/
Cc1ccc(C(=O)NC2CCCCCC2)cc1N1CCCC1=O	1.4%	23.2*	-1.9%	-5.5%	14.3	1.8%
CCOc1ccccc1C(=O)NCC(=O)NCCc1ccc(S(N)(=O)=O)cc1	-10.1%	-3.0	-0.6%	-10.3%	-9.5	3.0%
CCN(CC)C1CCN(C(=O)c2cc(COc3ccccc3SC)on2)C1 (configuration not stated)	-11.5%	-0.3	3.6%	-11.4%	-4.5	-6.0%
COc1cccc(Nc2nnc(SCC(=O)N3CCOCC3)s2)c1	-2.5%	16.3*	-0.8%	-7.2%	73.0	-2.4%
CCN(CC)S(=O)(=O)c1cccc(NC(=O)c2ccc(Br)cc2)c1	3.3%	7.0	2.9%	/	11.3	-0.3%
CN(C)/C=N/c1ncn(-c2ncc(C(F)(F)F)cc2Cl)n1	2.4%	19.8	-0.7%	/	50.2*	-1.3%
CCc1ccc(NC(=O)CCCc2nnc3n(CC(C)C)c(=O)c4sccc4n23)cc1	4.3%	/	/	/	/	/
Nc1ncnc(Nc2ccccc2)n1	0.2%	/	/	/	/	0.3%
CCCC(=O)N/C(N)=N/c1nc2ccccc2o1	-0.9%	51.2*	-6.1%	-4.9%	86.9*	-3.2%
COc1ccc(/C=C2\CCc3ccccc3C2=O)cc1O	0.8%	21.6*	-14.2%	-89.7%	42.2*	-9.7%
NC(=O)c1ccc(NC(=O)COC(=O)c2ccc3ccccc3n2)cc1	-2.1%	/	/	/	/	-2.0%
c1ccc(Sc2cnc3ccccc3n2)cc1	3.0%	63.7*	-6.6%	-8.7%	107.7*	/
CCN(CC)S(=O)(=O)c1cc(NC(=O)CSc2nnc(-c3cccs3)o2)ccc1C	-3.7%	6.6	-0.2%	2.9%	12.5	-10.5%
CC(=O)Nc1cccc(C(=O)/C=C/c2ccc(N(C)C)cc2)c1	1.7%	41.9*	2.8%	24.8%	76.0*	-12.3%
O=C(NCCOc1ccccc1)C(=O)NCC1CCCO1 (configuration not stated)	2.7%	11.6*	0.1%	0.6%	36.9*	-0.1%
CC(=O)c1ccc(NC(=O)CCc2c(C)nn(-c3ccc(N4CCCCC4)nn3)c2C)cc1	-4.3%	/	/	/	/	/
CC(OC(=O)c1ccco1)C(=O)NCc1ccc2c(c1)OCO2 (configuration not stated)	3.0%	-3.7	-5.3%	0.5%	-2.3	-2.1%
O=C(OCc1cn([C@H]2CN(CC3CCCCC3)[C@@H](c3ccccc3)C[C@@H]2O)nn1)c1ccccc1	-10.0%	/	/	/	/	/
CCn1c(NCc2ccc(OC)c(OC)c2)nc2ccccc21	5.1%	/	/	/	/	/
Cc1ccc(C(=O)CC(=O)COc2ccc(Cl)cc2)cc1	-0.5%	17.5*	-3.5%	-6.9%	26.9	-11.2%
SMILES	TbPYK inhibitor	Cycloheximide cs	LmPK inh	NS1 inh	Shiga inhibitor	SARS PLP yeast
O=C(CCNS(=O)(=O)c1cccc(C(F)(F)F)c1)NCc1ccco1	0.0%	/	/	/	/	2.5%
COc1cc(C(CC(=O)Nc2cc(C)ccn2)N2Cc3ccccc3C2=O)cc(OC)c1OC (configuration not stated)	0.5%	-6.0	0.7%	2.8%	-7.7	0.8%
O=C(c1ccccc1)c1ccc(N2CCOCC2)c(F)c1	0.6%	20.5*	-4.4%	1.6%	131.4*	5.1%
COC(=O)C[C@H]1C[C@H]2c3cc(NC(=O)CC4CC4)ccc3O[C@H]2[C@H](CO)O1	17.9%	/	/	/	/	/
COc1ccc(N(CC(=O)Nc2cccc(Cl)c2C)S(=O)(=O)c2c(C)nn(C)c2C)cc1	-3.4%	/	/	/	/	/
O=C(CSc1ccc2nnc(-c3cccnc3)n2n1)Nc1ccccc1C(F)(F)F	-11.5%	-1.0	-7.2%	16.8%	-2.8	12.0%
CC1=CC(=O)Nc2ccccc2S1	-2.2%	/	/	/	/	/
NC(=O)c1c(NC(=O)c2ccccc2C(=O)O)sc2c1CCCC2	-3.5%	1.2	5.5%	4.9%	-2.1	1.4%
COc1ccccc1NC(=O)Nc1ccc(CC#N)cc1	1.6%	25.3*	-7.9%	-7.2%	43.4*	-1.9%
c1ccc(N2CCN(c3nc4ccccc4[nH]3)CC2)nc1	1.8%	22.4*	0.2%	/	49.3*	3.2%
CCN1C[C@@]2(COC)CCC(OC)[C@]34C5C[C@]6(O)[C@@H](OC)C[C@](OC(C)=O)(C([C@H](OC)C23)[C@H]14)C5[C@H]6OC(=O)c1ccc(OC)cc1 (some centres not stated)	/	21.3*	/	/	23.2*	/
O=C(N/N=C/c1ccc2c(c1)OCO2)c1ccccn1	-16.6%	39.5*	11.2µM*	-4.1%	92.9*	-22.0%
O=C(CCn1c(=S)oc2ccccc21)N1CCCCC1	-2.5%	25.7*	10.5%	/	24.5	3.3%
Cc1ccc(-c2nc3nc4ccccc4nc3n2Cc2ccco2)cc1	-11.6%	51.7*	-10.4%	-9.2%	63.1*	-2.2%
C=C(C)[C@]12C[C@@H](C)[C@@]34OC(Cc5ccccc5)(O[C@@H]1[C@@H]3C=C(COC(=O)Cc1cc(OC)c(O)cc1I)C[C@]1(O)C(=O)C(C)=C[C@@H]41)O2	/	36.1	/	/	27.3	/
COc1ccc(-c2cc(C(F)(F)F)nc(SCC(=O)N3CCC(C)CC3)n2)cc1	0.9%	/	/	/	/	/
Cc1oc(-c2ccc3c(c2)OCCO3)cc1C(=O)O	?	-8.6	14.1µM*	-188.0%	-33.1	-10.6%
O=C(CSc1ncnc2c1oc1ccccc12)c1cccs1	-4.9%	23.2*	1.8%	-4.0%	41.9*	1.9%
COc1ccc(-c2nc(-c3ccc(NC(=O)c4ccc(Br)o4)cc3)no2)cc1OC	-7.4%	29.1*	-6.5%	-11.9%	46.1*	-2.0%
COc1cc(NC(=O)c2nccnc2N)cc(C(=O)Nc2cccc(C(F)(F)F)c2)c1	-1.0%	-1.5	1.7%	2.9%	-2.9	0.7%
CCOC(=O)C1CCCN(Cc2cc(=O)oc3cc(C)ccc23)C1 (configuration not stated)	1.2%	44.1*	12.9%	-7.8%	68.9*	-7.2%
O=C(c1ccc2ccccc2n1)N1CCN(c2ccccc2O)CC1	-4.5%	52.3*	-2.5%	-9.5%	88.4*	-4.8%
CCOc1ccc(/C=C/C(=O)NCc2ccccc2)cc1	-8.1%	20.3*	1.2%	3.2%	29.6	-32.0%
O=C(/C=C/c1ccccc1)Nc1cccc(C(=O)NCCCc2ccccc2)c1	-3.9%	/	/	/	/	/
O=C(Nc1nc2c(s1)CN(Cc1ccccc1)CC2)c1c(F)cccc1F	0.1%	30.5*	1.6%	/	41.9*	0.2%
COc1ccccc1NC(=O)Nc1ccc(Cc2ccncc2)cc1	-0.2%	10.1	0.9%	-7.0%	49.8*	-1.1%
